Source: PubChem
Shown are actives, neighbours in structure and some others; about 7.3% of the full set was active somewhere.
Rab9 prom act = activates the Rab9 promoter | Huh7 Rab9 promoter-luciferase reporter, luminescence, 24 h | Potency, µM (top dose mostly 9.22 µM), inactives show at the top dose activation, negative = inhibition, most hits filed as activators | 320,000 tested, 2.8% active | AID 485297; also: % of control where 0% means no effect; nearly all actives have a fitted effect of over 60% in size
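Steps: seed 1500 Huh7 Rab9-luc cells per well, rest 2 h at 37 °C; add compound in DMSO; incubate 24 h; add luciferase reagent, 10 min ambient; read luminescence.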
SMN2 splice up = SMN2 splice variant enhancement; HEK293 SMN2-luciferase splicing reporter, luminescence, 30-36 h; Potency, µM (doses to about 46.1 µM), for the others: top-dose activity change, positive = activation, hits mostly activators; 210,000 tested, 2.8% active; AID 1458; also: % of control where 0% means no effect; nearly all actives have a fitted effect of over 55% in size
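HEK293 cells carry an SMN2 minigene-luciferase reporter in which exon 7 inclusion puts luciferase in frame. Cells were seeded at 2000 cells/well, attached for 10-12 hours, then exposed to compounds for 30-36 hours at 37C before ONE-Glo luminescence.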
ELG1 genotox = induces genotoxicity in HEK293T cells with luciferase-tagged ELG1. HEK293T ELG1-luciferase reporter, luminescence, 16 h. Potency, µM (titrated, usually from 46 µM), for inactives: at the highest dose activity change, positive = activation, hits mostly activators. 330,000 tested, 1.3% active; also: % of control where 0% means no effect; nearly all actives have a fitted effect of over 60% in size
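After overnight (16 hr) compound treatment at 37 °C, ELG1-luciferase HEK293T cells were lysed with ONE-Glo; luminescence quantified 30 min later at room temperature.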
NPC1 prom act = activators of NPC1 promoter; Huh7 NPC1 promoter luciferase reporter, 24 h; 320,000 tested, 2.4% active; Potency, µM (titrated, usually from 9.22 µM), for the others: at the highest dose activation, actives largely listed as activators; also: % of control where 0% means no effect; nearly all actives have a fitted effect of over 60% in size
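Huh7 cells stably carrying NPC1 promoter–luciferase, plated in Opti-MEM with 10% FBS for 2 h, were exposed to compound in DMSO for 24 h at 37 °C; luciferase reagent was added for 10 min and luminescence read.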
Luc counter = blocks Kinase-Glo luciferase, a counter-screen artifact | AID 1379 | Potency, µM (series often up to 38.3 µM), without a hit: at the top dose activity change, negative = inhibition, actives largely listed as inhibitors | 200,000 tested, 0.28% active | Q27757 | Kinase-Glo luciferase, ATP luminescence, 8 min; also: % is scaled to controls: 0 for no effect and ±100 for the full control effect; nearly all actives have a fitted effect of over 60% in size
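Compound is pinned into ATP-containing buffer (10 uM ATP, imidazole pH 7.2, 7 mM MgCl2). Kinase-Glo luciferase reagent is then added. Light output is recorded following an 8-min room-temperature incubation.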
FLuc modulator = firefly luciferase modulation, counter-screen for miR-21 project; purified FLuc, Km substrates, luminescence inhibition; Potency, µM (doses to about 57.5 µM), for the others: at the highest dose activity change, negative = inhibition, usual class: inhibitors; 360,000 tested, 6.9% active;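 also: plate controls were vehicle for no effect and reference inhibitor for full effect; nearly all actives have a fitted effect of over 55% in size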
Target sequence (P08659 whole entry, looked up): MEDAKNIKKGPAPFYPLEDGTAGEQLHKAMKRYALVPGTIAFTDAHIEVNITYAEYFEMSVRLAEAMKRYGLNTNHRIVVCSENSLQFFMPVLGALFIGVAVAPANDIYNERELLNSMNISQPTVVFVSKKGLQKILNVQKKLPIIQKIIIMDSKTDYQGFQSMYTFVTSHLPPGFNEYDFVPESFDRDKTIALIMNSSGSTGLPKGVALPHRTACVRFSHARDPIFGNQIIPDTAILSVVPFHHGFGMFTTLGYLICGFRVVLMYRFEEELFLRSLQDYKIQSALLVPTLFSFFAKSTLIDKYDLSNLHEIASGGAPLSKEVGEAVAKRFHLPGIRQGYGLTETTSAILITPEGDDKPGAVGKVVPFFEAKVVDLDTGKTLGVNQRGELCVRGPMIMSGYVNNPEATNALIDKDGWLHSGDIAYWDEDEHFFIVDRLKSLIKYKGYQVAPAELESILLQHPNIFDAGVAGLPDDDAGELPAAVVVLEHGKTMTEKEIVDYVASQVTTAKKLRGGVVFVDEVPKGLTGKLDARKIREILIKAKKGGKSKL
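Biochemical qHTS of compounds, final roughly 60 µM downward over six points, against 10 nM purified firefly luciferase using Km concentrations of substrates (10 uM D-luciferin, 10 uM ATP) in Tris acetate pH 7.5 buffer; luminescence output.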
Numbers without * were called inactive; u = inconclusive; x = not tested or not shown; [ ] = remark or other dose. Calls follow the shape of the dose curve; as a rule, active = well fitted curve in the direction sought with a large enough effect; inconclusive = small, poorly fitted or top-dose-only effect, or another doubt; inactive = no such curve, though single readings can be large; an effect the other way counts as inactive or inconclusive. Potency is read from the fitted curve at half-maximal effect.

SMILES	Rab9 prom act	SMN2 splice up	ELG1 genotox	NPC1 prom act	Luc counter	FLuc modulator
CCOCCCNC(=O)C(c1ccccc1)N(Cc1cccs1)C(=O)c1ccc(NC(C)=O)cc1 (stereo unspecified)	x	4%	x	x	x	1%
CCOc1ccccc1CNC(=O)C1CCN(Cc2cc3ccccc3n2Cc2ccccc2)CC1	x	x	x	x	x	3%
O=C(NNC(=O)c1ccccc1-c1ccccc1C(=O)O)c1cccc([N+](=O)[O-])c1	-6%	10%	3%	-1%	-2%	0%
COc1cccc(C(=O)Nc2nc3ccccc3s2)c1	2µM*	x	4.1µM*	3.5µM*	x	2.1µM*
Cc1cccc(-n2nnnc2SCC(=O)c2cc(C)n(Cc3ccco3)c2C)c1	9%	-22%	5%	11%	13%	-12%
COc1ccc(CC(=O)NCC(c2ccc(N(C)C)cc2)N2CCOCC2)cc1OC (stereo unspecified)	x	x	x	x	x	-2%
CCCc1ccc2oc(C(=O)NCCCN3CCOCC3)c(C)c2c1	1%[1.84 µM]	x	u	14%	x	13µM*
COc1ccc(Cn2c(C(=O)O)c(CNCCc3cccs3)c3ccc(C)cc32)cc1	x	x	x	x	x	4%
COc1ccc(-c2nnc(SCC(=O)NCc3ccccc3)nc2-c2ccc(OC)c(OC)c2)cc1OC	x	x	x	x	x	-2%
COc1cc(/C=C2\SC(N3CCC(C)CC3)=NC2=O)ccc1O	23%	x	18µM*	9%	x	11µM*
CCc1ccc(CNC(=O)CCCN2C(=O)CCn3nc(-c4cccn4C)cc32)cc1	x	x	x	x	x	1%
COc1ccc(Cl)cc1Nc1nc(-c2sc(NC(=O)c3ccccc3)nc2C)cs1	-3%	-36%	-5%	-8%	-5%	0%
C/C=C\C=C/C(=O)Nc1cccc(C2=NOC3(C2)C[C@@H](C(N)=O)N(C(=O)c2ccccc2)C3)c1 (stereo partly specified)	21%	x	5%	3%	x	17µM*
CC(C)C(=O)Nc1cccc(NC(=S)NC(=O)c2cccs2)c1	2.8µM*	x	19%	2.8µM*	x	-16%
CCOC(=O)N1CCC(Nc2ncnc3c2cnn3-c2ccc(Cl)cc2)CC1	u	8%	12µM*	u	-3%	u
COCCCNc1ncnc2c1cnn2-c1ccc(F)cc1	x	x	x	x	x	11µM*
COc1ccc2c(c1)c1c(c(=O)n(-c3ccccc3C)c(=O)n1CC(=O)Nc1c(C)cccc1C)n2C	x	x	x	x	x	-2%
COC(=O)/N=C(/Cc1ccc(OC)cc1)c1ccc(OC)cc1	17%	x	8%	18%	x	0.76µM*
Cc1cccc(C(=O)Nc2ccc(-c3nc4ccccc4s3)cc2Cl)c1	x	x	x	x	x	-6%
OCc1nc2ccccc2n1CCCOc1ccc(Br)cc1	x	-9%	x	x	3%	11µM*
COc1ccc([C@H]2Cc3cc(O)cc(O)c3C(=O)O2)cc1O	x	x	5.2µM*	x	x	x
CC(=O)COC(=O)c1cc(-c2ccc(C)cc2)nc2ccccc12	24%	x	6%	16%	1%	17µM*
COc1ccc(OCc2n(CC(=O)OC3CC(C)CCC3C(C)C)c3ccccc3[n+]2C)cc1 (stereo unspecified)	-9%	x	-6%	-4%	x	-1%
Cc1ccccc1-c1nnc(-c2cccs2)o1	u	20µM*	u	18%	-11%	12µM*
CCC(=O)N1CCc2cc(Br)cc(S(=O)(=O)N3CCCC(C(=O)NCc4ccccc4)C3)c21 (stereo unspecified)	x	-18%	x	x	x	-2%
SMILES	Rab9 prom act	SMN2 splice up	ELG1 genotox	NPC1 prom act	Luc counter	FLuc modulator
Cc1ccccc1NC(=O)c1sc2nc3n(c(=O)c2c1C)CCC3	x	x	x	x	x	-3%
O=C(NCCc1ccccc1)c1ccc2c(c1)N(Cc1ccccc1Cl)C(=O)c1ccccc1S2	x	x	x	x	x	2%
O=C(Nc1ccc(Cl)cc1F)c1ccccc1Br	2.2µM*	11µM*	u	1.8µM*	-3%	11µM*
CCn1ccc(C(=O)Nc2ccc(S(=O)(=O)Nc3ccccc3OC)cc2)n1	0%	-63%	-4%	2%	5%	4%
CCOc1cc2c(cc1OCC)C(c1c(F)cccc1Cl)CC(=O)N2 (stereo unspecified)	x	-10%	x	x	x	-9%
CC(=O)c1cccc(NC(=O)N2CCCc3ccccc32)c1	12%	0%	6%	9%	0%	u
CCCc1nn(C)c(C(=O)Nc2ccc(Cl)cc2)c1Cl	10%	-12%	-4%	11%	0%	-10%
N/C(=N\OC(=O)c1ccccc1F)c1cccc([N+](=O)[O-])c1	2.8µM*	x	u	2.8µM*	x	3.4µM*
O=C(O)c1cc(-c2ccc3c(c2)OCO3)nc2ccccc12	-7%	14%	4%	9%	-17%	8.5µM*
Cc1cccc(-c2nc(S(=O)(=O)c3ccccc3)c(N3CCN(c4ccccc4)CC3)o2)c1	x	-3%	x	x	x	-1%
O=C(NC(=O)N1CCN(c2ccccc2)CC1)c1ccc(Cl)cc1	20%	13µM*	u	1%	2%	27µM*
Cc1c(Cl)cccc1N1CCn2c1nc1c2c(=O)n(CC(=O)O)c(=O)n1C	x	3%	x	x	x	6%
Cc1ccc(-c2csc3nc(-c4ccncc4)[nH]c(=O)c23)cc1	-25%	x	1%	-17%	x	-16%
CC(=O)c1ccc(N2CCN(C(=O)c3cc4c(s3)CCCC4)CC2)cc1	17%	11%	14%	5%	-3%	24µM*
CCOc1ccc(-c2ccc(SCC(=O)NCC3CCCO3)nn2)cc1 (stereo unspecified)	3.2µM*	16µM*	5%	u	-6%	5.4µM*
Brc1ccc(C2=Nn3c(nnc3-c3n[nH]c4c3CCC4)SC2)cc1	-11%	22µM*	u	-27%	1%	3%[2.3 µM]
CCC(C)NC(=O)c1ccc2c(SCC(=O)O)c3c(nc2c1)CCCC3 (stereo unspecified)	1%	-10%	1%	-1%	1%	u
NC(=O)COC(=O)[C@H](Cc1c[nH]c2ccccc12)NC(=O)c1ccc(F)cc1	3%	x	-2%	-4%	x	24µM*
NC(=O)N/N=C/c1cn(-c2ccccc2)nc1-c1cccnc1	-2%	x	6%	1%	x	9.5µM*
Oc1ccc(-c2csc(Nc3ncccn3)n2)cc1O	-2%	u	u	22%	-1%	8.5µM*
CC(=C/c1ccc(C(C)C)cc1)/C=N/NC(=O)c1ccncc1	28%	2%[1.84 µM]	1%	25%	-2%	2.7µM*
COC(=O)Cc1ccc(NC(=S)N2CCN(c3ccc(OC)cc3)CC2)cc1	-2%	-46%	-4%	-2%	4%	5%
CCCn1c(C)cc(C(=O)COc2ncnc3sccc23)c1C	2.2µM*	11µM*	u	2.8µM*	1%	8.5µM*
Cc1ccccc1C(=O)OCCN1CCOCC1	1%	-4%	9%	-3%	-3%	0%
COc1cccc(/C=C/C(=O)NNC(=O)c2ccco2)c1OC	4µM*	x	u	u	x	11µM*
